Results filed as inconclusive are left out. More than one record can exist for a structure, and the calls need not agree. The source made the active and inactive calls. The calls were made as follows: active = hit-call score of the fitted dose curve at least 0.9, where 1 is the maximum; inconclusive = response in the unintended direction; inactive = score below 0.9. Where a SMILES comes first, the peptide text is derived from it. [ ]: non-standard residue; d: D form. pGlu = O=C1CC[C@@H](C(=O)O)N1
Tests used:
[1] = TOX21_p53_BLA_p2_viability: Viability Assessment in the Tox21 HCT-116 p53 Agonism Beta-lactamase Assay, Phase 2 (AID 2283591);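 also: compound exposure lasted 16 h at 37 °C; actives lower the ATP signal meaning cytotoxicity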
In short: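 HCT-116 p53-bla cells (4000/well) rested 5 h at 37C, then received compounds in DMSO (217-fold dilution) for 16 h at 37C, 5% CO2. After the CCF4 read, CellTiter-Glo was added; ATP luminescence was read after 30 min at room temperature.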

[2] = target: Cellular tumor antigen p53 (Homo sapiens) (UniProt P04637); experiment: TOX21_p53_BLA_p5_ratio: Tox21 HCT-116 p53 Agonism Beta-lactamase Assay, Ratio, Phase 5 (AID 2283599)
Chain of Cellular tumor antigen p53 (Homo sapiens) (P04637 whole entry, looked up): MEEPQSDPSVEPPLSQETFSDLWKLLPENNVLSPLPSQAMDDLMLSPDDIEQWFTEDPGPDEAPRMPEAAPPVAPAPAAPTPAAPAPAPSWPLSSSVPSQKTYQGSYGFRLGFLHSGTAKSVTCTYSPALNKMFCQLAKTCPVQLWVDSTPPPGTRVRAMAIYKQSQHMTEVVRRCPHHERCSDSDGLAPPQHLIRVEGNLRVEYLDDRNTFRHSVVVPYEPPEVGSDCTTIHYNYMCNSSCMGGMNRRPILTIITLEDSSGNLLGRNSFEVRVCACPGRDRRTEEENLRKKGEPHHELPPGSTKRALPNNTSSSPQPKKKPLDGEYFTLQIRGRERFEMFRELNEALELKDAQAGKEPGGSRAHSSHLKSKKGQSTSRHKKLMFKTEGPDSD
In short: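 HCT-116 cells carrying a p53-inducible beta-lactamase reporter were seeded at 4000 cells/well and dosed after 5 h with compound in DMSO (217-fold dilution). After 16 h at 37C, CCF4-AM substrate was added for 2 h, and the 460/530 nm emission ratio was scored as gain-of-signal versus DMSO.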

[3] = TOX21_p53_BLA_p5_viability: Viability Assessment in the Tox21 HCT-116 p53 Agonism Beta-lactamase Assay, Phase 5 (AID 2283600)
In short: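 Compounds, pinned from DMSO at 217-fold dilution, were left on the cells for 16 h. The viability endpoint was ATP content measured by CellTiter-Glo luminescence, where falling signal reflects cytotoxicity.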

[4] = target: Cellular tumor antigen p53 (Homo sapiens) (UniProt P04637); experiment: TOX21_p53_BLA_p4_ratio: Tox21 HCT-116 p53 Agonism Beta-lactamase Assay, Ratio, Phase 4 (AID 2283601)
In short: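 HCT116 cells carrying an inducible beta-lactamase reporter were plated at 4000 cells/well, rested 5 h, then exposed to compounds in DMSO (217-fold dilution) for 16 h at 37C. CCF4-AM substrate was loaded 2 h at room temperature; 460/530 nm emission ratio scored gain-of-signal versus DMSO.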

[5] = target: Cellular tumor antigen p53 (Homo sapiens) (UniProt P04637); experiment: TOX21_p53_BLA_p2_ratio: Tox21 HCT-116 p53 Agonism Beta-lactamase Assay, Ratio, Phase 2 (AID 2283592)
In short: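 In this cell-based reporter format, HCT116 cells were dosed with chemicals delivered from DMSO by 217-fold dilution and incubated 16 h at 37C. Emission at 460 and 530 nm after 2 h CCF4-AM loading provided the ratio, fitted upward versus DMSO.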

[6] = TOX21_p53_BLA_p3_viability: Viability Assessment in the Tox21 HCT-116 p53 Agonism Beta-lactamase Assay, Phase 3 (AID 2283593);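 also: cells exposed to compound for 16 h before reading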
In short: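 HCT-116 cells (4000/well) rested 5 h at 37C, then got DMSO compounds by pin tool (217-fold dilution) for 16 h at 37C, 5% CO2. After the bla read, CellTiter-Glo was added and luminescence read at 30 min, room temperature.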

[7] = target: Cellular tumor antigen p53 (Homo sapiens) (UniProt P04637); experiment: TOX21_p53_BLA_p3_ratio: Tox21 HCT-116 p53 Agonism Beta-lactamase Assay, Ratio, Phase 3 (AID 2283596)
In short: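 HCT116 p53-bla cells (4000/well) given compound in DMSO (217-fold dilution) after 5 h, incubated 16 h at 37C. CCF4-AM substrate 2 h at room temperature; 460/530 nm emission ratio, gain fitted against DMSO.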

[8] = TOX21_p53_BLA_p4_viability: Viability Assessment in the Tox21 HCT-116 p53 Agonism Beta-lactamase Assay, Phase 4 (AID 2283597);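 also: hits lower the luminescence signal meaning cytotoxicity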
In short: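 We seeded HCT116 p53 reporter cells at 4000/well and waited 5 h. We then added compounds in DMSO at a 217-fold dilution and incubated for 16 h. Viability was read as CellTiter-Glo luminescence after 30 min at RT.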

Measured: AC50

CC(=O)Nc1ccc(OC(C)=O)cc1
inactive: [1] | [2] | [3] | [4]

CSSc1ccoc1C
inactive: [5] | [6]
active: [7] 40.4 µM

CC[C@H](C)[C@H](NC(=O)[C@H](Cc1ccccc1)NC(=O)[C@H](C)NC(=O)[C@H](CC(=O)O)NC(=O)[C@H](CCCCN)NC(=O)[C@H](CO)NC(=O)[C@@H]1CCCN1C(=O)[C@@H]1CCC(=O)N1)C(=O)NCC(=O)N[C@@H](CC(C)C)C(=O)N[C@@H](CCSC)C(N)=O ([pGlu]PSKDAFIGLM-NH2)
inactive: [1] | [2] | [3] | [4]

c1ccsc1
inactive: [5]

O=[N+]([O-])c1ccc(F)c(Cl)c1
inactive: [5] | [6]

Nc1cc(C(=O)O)ccc1Cl
inactive: [5] | [6]

Nc1ccc(S(=O)(=O)O)cc1
inactive: [5] | [6] | [7]

OC(CN1CCCCC1)c1cc(-c2ccccc2)on1 (stereo unspecified)
inactive: [1] | [4]

CCCCCCCC/C=C\CCCCCCCCCCCC(=O)O
inactive: [1] | [2] | [4]

COc1cc2c(cc1O)CCN[C@]21CS[C@@H]2c3c(OC(C)=O)c(C)c4c(c3[C@H](COC1=O)N1[C@@H]2[C@H]2c3c(cc(C)c(OC)c3O)C[C@@H]([C@@H]1O)N2C)OCO4
inactive: [5]
active: [5] 0.00174 µM

CC(C)(C)C1(O)CCN2CC3c4ccccc4CCc4cccc(c43)C2C1 (stereo unspecified)
inactive: [5]

C[C@@H](CN(C)C)CN1c2ccccc2Sc2ccccc21
inactive: [1] | [2] | [4]

C=CC(=O)OCC[N+](C)(C)C
inactive: [5]

OC[C@H]1O[C@@H](O[C@@H]2[C@@H](CO)O[C@](O)(CO)[C@H]2O)[C@H](O)[C@@H](O)[C@H]1O
inactive: [1] | [2] | [3] | [4]

C[Si](C)(C)Cl
inactive: [1] | [4]

C=C(C)C(=O)OC(C)C
inactive: [5] | [6]

CC(C)[C@@H](C)/C=C/[C@@H](C)[C@H]1CC[C@H]2/C(=C/C=C3\C[C@@H](O)CC[C@@H]3C)CCC[C@]12C
inactive: [5] | [6] | [7] | [8]

CCCC(=O)Nc1c(I)cc(I)c(CC(CC)C(=O)O)c1I (stereo unspecified)
inactive: [5]

C[C@H](N)[C@H](O)c1cccc(O)c1
inactive: [5] | [6]

CSc1ccc(C(=O)c2[nH]c(=O)[nH]c2C)cc1
inactive: [1] | [2] | [3] | [4]

O=C1NCCN1
inactive: [5] | [6] | [7]

CC(=O)N(CC(O)CO)c1c(I)c(C(=O)NCC(O)CO)c(I)c(C(=O)NCC(O)CO)c1I (stereo unspecified)
inactive: [5] | [6] | [7] | [8]

Oc1ccc(-c2ccc(O)cc2)cc1
active: [4] 46.8 µM
inactive: [1] | [2] | [3]

CC(C)CC(O)CC(C)C
inactive: [1] | [3]

CCN1CC(CCN2CCOCC2)C(c2ccccc2)(c2ccccc2)C1=O (stereo unspecified)
inactive: [5] | [6] | [7] | [8] | [2]

Nc1nnnn1-c1ccccc1
inactive: [5] | [6] | [7] | [8] | [2] | [3]

C=C(C)C(=O)OCC(C)(C)COC(=O)C(=C)C
inactive: [5] | [6] | [7] | [8] | [2] | [3] | [4]

CCCCCCCCS
inactive: [5] | [6] | [7] | [8] | [2]

CCOC(=O)CS
inactive: [5] | [6] | [7] | [8] | [2] | [3] | [4]

CC1(C)[C@@H]2CC[C@@]1(C)[C@H](OC(=O)CSC#N)C2
inactive: [5] | [6] | [7] | [8] | [2]

CO[C@@H]1[C@@H](O[C@@H]2O[C@H](C)[C@@H](O[C@H]3C[C@](C)(O)[C@@H](O)[C@H](C)O3)[C@H](N(C)C)[C@H]2O)[C@H](CC=O)C[C@@H](C)[C@H](O[C@H]2CC[C@H](N(C)C)[C@@H](C)O2)/C=C\C=C\C[C@@H](C)OC(=O)C[C@H]1O
inactive: [5] | [6] | [7] | [8] | [2]

O=C1OC(O)C(C(Cl)Cl)=C1Cl (stereo unspecified)
inactive: [3] | [4]
active: [5] 13.2 µM | [6] 14.6 µM | [7] 13.3 µM | [8] 12.7 µM | [2] 25.6 µM

NC(=O)c1cccc([N+](=O)[O-])c1
inactive: [5] | [6] | [7] | [8] | [2] | [3]

CC1=C(C=O)C(C)(C)CC=C1
inactive: [5] | [6] | [7] | [8] | [2]

CC1=NS(=O)(=O)c2cc(Cl)ccc2N1
inactive: [5] | [6] | [7] | [8] | [2]
